Screening data: PubChem BioAssay, National Center for Advancing Translational Sciences (NCATS)
pAkt inh – HTS Assay for Inhibitors of Akt Phophorylation: Primary Screen; Neuro2A IGF-stimulated pAkt S473 HTRF, 20 min; active compounds read low; activity change, % for hits at 50 µM; hit rate 0.32% among 360,000; in the data active means activity change below about -80%; inconclusive means mostly about -51% to -80%
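Single-point screen (50 µM final compound) in Neuro2A cells stimulated 20 min with 6 nM IGF at 37 deg C. After lysis, Ser473-phosphorylated Akt read by HTRF (ex 330 nm, em 615/665 nm) as the 665/615 ratio.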
Apoferritin bind – qHTS Assay for Identification of Novel General Anesthetics; AID 485281, 2010; Potency, µM (series often up to 77.5 µM), hits mostly inhibitors; apoferritin/1-aminoanthracene competitive binding, fluorescence; hit rate 0.074% among 350,000; further: nearly all actives have a fitted effect of over 20% in size
Target sequence (P02791 2-175 limits assumed): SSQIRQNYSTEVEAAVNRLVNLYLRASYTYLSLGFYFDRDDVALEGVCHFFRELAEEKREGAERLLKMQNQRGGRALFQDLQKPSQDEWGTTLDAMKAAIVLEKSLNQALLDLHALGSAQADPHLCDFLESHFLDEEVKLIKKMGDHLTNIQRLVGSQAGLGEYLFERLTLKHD
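Apoferritin-based anesthetic binding model; compound displacement of fluorescent 1-AMA measured as endpoint fluorescence after 10 minutes at room temperature, scaled to free-ligand and complex controls.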
CCT modulator – High-Throughput Screening for Modulators of Cytosolic Chaperonin Activity. purified chaperonin ATPase assay, HTRF ADP detection, 30 min. activity change, % (no concentration beside the values), hits read low. hit rate 0.3% among 360,000. AID 651819, 2012; in the data active means activity change below about -30%
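We incubate TRiC, 40 or 20 nM final, with library compounds at 76 uM and 10 uM ATP for 30 min at 37 °C. ADP formed is detected with Transcreener HTRF reagents after 30 min at room temperature.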
TDP-43 yeast inh – qHTS of TDP-43 Inhibitors; hit rate 1.8% among 410,000; TDP-43 expressing yeast growth rescue, BacTiter-Glo, 24 h; Potency, µM (titrated, usually from 46.1 µM), actives largely listed as activators; further: nearly all actives have a fitted effect of over 50% in size
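Luminescence from BacTiter-Glo reports growth of TDP-43-expressing yeast after 24 hr at 30 deg C with compound. Cells were raffinose-pregrown to mid-log, then seeded in galactose medium at OD600=0.02.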
aSyn rescue – qHTS of alpha-syn Inhibitors; Yeast expressing alpha-synuclein, growth rescue, BacTiter-Glo, 24 h; Potency, µM (top dose mostly 46.1 µM), usual class: activators; hit rate 0.14% among 370,000; further: nearly all actives have a fitted effect of over 65% in size
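Galactose-induced alpha-syn yeast (OD600=0.02, raffinose-pregrown) + pinned cpd, 24 hr, 30 deg C; growth by BacTiter-Glo luminescence. Growth restoration scores as activation.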
Mito fusion yeast – qHTS Assay for Small Molecule Inhibitors of Mitochondrial Division or Activators of Mitochondrial Fusion | hit rate 0.23% among 320,000 | S. cerevisiae fusion-defective mutant growth rescue, CellTiterGlo 48 h | Potency, µM (titrated, usually from 46.1 µM), hits mostly activators | AID 485298, 2010; further: nearly all actives have a fitted effect of over 45% in size
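Compounds are tested for their ability to restore growth of mitochondrial fusion-defective yeast strains at non-permissive 37C in YPEG medium over 48 hours. Viability is quantified by luciferase luminescence.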
Hits are given with their value; [ ] = dose if it differs, or a comment. Hits are enriched below; roughly 2.5% of the tested compounds scored in any of these assays. Unless noted, the call rests on the fitted dose curve; in most records, active means well fitted curve in the direction sought with a large enough effect; inconclusive means small, poorly fitted or top-dose-only effect, or another doubt; inactive means no such curve, though single readings can be large; an effect the other way counts as inactive or inconclusive.

Screening COc1ccccc1C(=O)NC1CCCCCCC1 returned pAkt inh inactive, Apoferritin bind inconclusive, CCT modulator inactive, TDP-43 yeast inh 18µM, aSyn rescue inactive and Mito fusion yeast inactive.
O=C(c1ccoc1)N1CCN(c2cc(-c3cccnc3)nc3cc(-c4cccc(Cl)c4)nn23)CC1 was read as pAkt inh inactive, CCT modulator inactive, TDP-43 yeast inh 7.9µM and aSyn rescue inactive.
COc1cccc(C(=O)OCn2nnc3ccccc3c2=O)c1OC was read as pAkt inh inactive, Apoferritin bind inactive, CCT modulator inactive, TDP-43 yeast inh inconclusive, aSyn rescue inactive and Mito fusion yeast inactive.
Screening Cc1ccccc1NC(=O)COc1ccccc1C(=O)Nc1ccccc1 returned aSyn rescue inactive.
For Cc1oc2c(c1C(=O)Nc1ccccc1Br)C1=NCCN1C=N2 the results were Apoferritin bind inactive and TDP-43 yeast inh inactive.
Oc1ccc(/C=N/Nc2ncc(Br)cn2)c(O)c1 was read as pAkt inh inactive, Apoferritin bind inactive, CCT modulator inactive, TDP-43 yeast inh inactive, aSyn rescue 17.8µM and Mito fusion yeast inactive.
For O=C(CNC(=O)c1ccccc1)OCC(=O)c1cccc2ccccc12 the results were aSyn rescue inactive.
Screening Cc1ccc(OC2C(O)COC2/C=C/C#Cc2ccc(C(C)(C)C)cc2)cc1 (stereo not drawn) returned Apoferritin bind inactive[15.3 µM].
COC(=O)c1cc(=O)c(O)c2c(O)c(O)ccc2c1 was read as Apoferritin bind inactive.
For CN(C(=O)CCc1ccccc1F)C1CCCN(Cc2ccccc2F)C1 (stereo not drawn) the results were pAkt inh inactive, Apoferritin bind inactive, CCT modulator inactive, TDP-43 yeast inh 20µM, aSyn rescue inactive and Mito fusion yeast inactive.
`CCCCCOC(=O)Nc1ccc(S(=O)(=O)Nc2cccc([N+](=O)[O-])c2)cc1` gave pAkt inh inactive, Apoferritin bind inconclusive, CCT modulator -52.8, TDP-43 yeast inh inactive, aSyn rescue inactive and Mito fusion yeast inactive.
For CC(NC(=O)C1CCCN1C(=O)CN)C(=O)O (stereo not drawn) the results were Apoferritin bind inactive.
Screening CCCC/C=C/C(NC(=O)c1ccco1)c1ccccc1 (stereo not drawn) returned Apoferritin bind inactive.
`CCOC(=O)[C@]12CCCC=C1N(Cc1ccc(Cl)cc1Cl)C(=O)[C@H](CC(=O)N1CCN(C(=O)c3ccco3)CC1)C2` gave pAkt inh inactive, CCT modulator inactive, TDP-43 yeast inh 16µM and aSyn rescue inactive.
`CCCCCCCCN1C(=O)[C@H](CC(=O)N2CCN(C(=O)c3ccco3)CC2)C[C@@]2(C(=O)OC)CCCCC=C12` gave pAkt inh inactive, CCT modulator inactive, TDP-43 yeast inh 14µM and aSyn rescue inactive.
Screening O=C(C[n+]1cccc(Br)c1)c1ccc(O)c(O)c1 returned aSyn rescue inactive.
`CCOc1ccc(Nc2c3c(nc4nncn24)CCC3)cc1` gave Apoferritin bind inactive and TDP-43 yeast inh 35µM.
Screening CN(c1ccccc1C(=O)Nc1cccc(Br)c1)S(=O)(=O)c1ccccc1 returned pAkt inh inactive, Apoferritin bind inactive, CCT modulator inactive, TDP-43 yeast inh 28µM, aSyn rescue inactive and Mito fusion yeast inactive.
Cc1ccc(C)c(S(=O)(=O)N2CCNCC2)c1 was read as pAkt inh inactive, Apoferritin bind inactive, CCT modulator -34, TDP-43 yeast inh inactive, aSyn rescue inactive and Mito fusion yeast inactive.
For Oc1ccc(Cl)cc1N=Nc1ccccc1 the results were pAkt inh inactive, Apoferritin bind inactive, CCT modulator inactive, TDP-43 yeast inh inactive, aSyn rescue inactive and Mito fusion yeast inactive.
